In general, residual activity refers to the signal under treatment as a percentage of the control signal.

For 4 molecules, residual activity results are on record in ChEMBL document CHEMBL2218924, “A broad activity screen in support of a chemogenomic map for kinase signalling research and drug discovery” (Biochem J, 2013).

Assay [1] deals with T1, Inhibitor of nuclear factor kappa-B kinase subunit beta (Homo sapiens) (UniProt O14920).
T1 sequence (whole entry): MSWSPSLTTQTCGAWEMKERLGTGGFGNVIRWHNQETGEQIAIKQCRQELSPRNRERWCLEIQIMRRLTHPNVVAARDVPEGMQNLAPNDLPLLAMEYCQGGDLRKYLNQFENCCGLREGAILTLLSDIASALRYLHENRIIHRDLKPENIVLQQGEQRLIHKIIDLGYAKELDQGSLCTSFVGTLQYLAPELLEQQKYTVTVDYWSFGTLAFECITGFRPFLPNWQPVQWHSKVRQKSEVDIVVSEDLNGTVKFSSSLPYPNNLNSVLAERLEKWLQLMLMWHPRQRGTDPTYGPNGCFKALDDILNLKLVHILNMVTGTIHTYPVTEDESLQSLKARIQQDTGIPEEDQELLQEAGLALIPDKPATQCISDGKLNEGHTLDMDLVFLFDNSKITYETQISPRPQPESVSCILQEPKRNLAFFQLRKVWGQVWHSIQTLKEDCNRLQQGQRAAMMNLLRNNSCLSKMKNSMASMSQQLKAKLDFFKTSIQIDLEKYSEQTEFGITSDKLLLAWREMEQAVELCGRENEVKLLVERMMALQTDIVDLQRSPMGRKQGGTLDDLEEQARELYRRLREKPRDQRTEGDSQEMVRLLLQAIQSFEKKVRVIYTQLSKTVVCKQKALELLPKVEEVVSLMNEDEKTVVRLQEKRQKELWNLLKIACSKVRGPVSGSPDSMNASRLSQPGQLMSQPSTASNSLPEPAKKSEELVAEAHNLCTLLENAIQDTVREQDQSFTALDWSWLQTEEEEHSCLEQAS
Conditions: at 1 µM.

For assay [2], the target named is Insulin receptor (Homo sapiens) (UniProt P06213). Conditions: at 1 µM.
The target is the same in assay [3]. The following applies: at 10 µM.
The target is the same in assay [4]. The following applies: at 1 µM. The source holds these as a separate data set.
Assay [5] has the same target. The following applies: at 10 µM. This is another data set of the same source.
Assay [6] has as its target Interleukin-1 receptor-associated kinase 1 (Homo sapiens) (UniProt P51617). The following applies: at 1 µM.
Assay [7] shares this target. The following applies: at 10 µM.
Assay [8] deals with T2, Interleukin-1 receptor-associated kinase 4 (Homo sapiens) (UniProt Q9NWZ3).
T2 sequence (whole entry): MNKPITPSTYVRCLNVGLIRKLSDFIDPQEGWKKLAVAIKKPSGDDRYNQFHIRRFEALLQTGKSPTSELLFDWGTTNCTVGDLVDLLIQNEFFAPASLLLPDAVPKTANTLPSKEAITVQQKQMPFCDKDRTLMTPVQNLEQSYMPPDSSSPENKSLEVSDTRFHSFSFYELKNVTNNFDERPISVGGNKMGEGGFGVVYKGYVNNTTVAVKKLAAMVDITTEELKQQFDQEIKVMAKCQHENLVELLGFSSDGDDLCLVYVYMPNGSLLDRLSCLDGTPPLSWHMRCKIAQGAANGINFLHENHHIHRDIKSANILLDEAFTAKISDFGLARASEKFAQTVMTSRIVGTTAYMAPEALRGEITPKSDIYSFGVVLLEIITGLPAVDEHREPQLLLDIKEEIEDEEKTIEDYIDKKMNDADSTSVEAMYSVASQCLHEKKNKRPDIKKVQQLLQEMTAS
The following applies: at 1 µM.

The target in assay [9] is T2, Interleukin-1 receptor-associated kinase 4 (Homo sapiens). The following applies: at 10 µM.
Assay [10] addresses Insulin receptor-related protein (Homo sapiens) (UniProt P14616). Conditions: at 1 µM.
The target is the same in assay [11]. Conditions: at 10 µM.
The target of assay [12] is T3, Tyrosine-protein kinase ITK/TSK (Homo sapiens) (UniProt Q08881).
T3 sequence (whole entry): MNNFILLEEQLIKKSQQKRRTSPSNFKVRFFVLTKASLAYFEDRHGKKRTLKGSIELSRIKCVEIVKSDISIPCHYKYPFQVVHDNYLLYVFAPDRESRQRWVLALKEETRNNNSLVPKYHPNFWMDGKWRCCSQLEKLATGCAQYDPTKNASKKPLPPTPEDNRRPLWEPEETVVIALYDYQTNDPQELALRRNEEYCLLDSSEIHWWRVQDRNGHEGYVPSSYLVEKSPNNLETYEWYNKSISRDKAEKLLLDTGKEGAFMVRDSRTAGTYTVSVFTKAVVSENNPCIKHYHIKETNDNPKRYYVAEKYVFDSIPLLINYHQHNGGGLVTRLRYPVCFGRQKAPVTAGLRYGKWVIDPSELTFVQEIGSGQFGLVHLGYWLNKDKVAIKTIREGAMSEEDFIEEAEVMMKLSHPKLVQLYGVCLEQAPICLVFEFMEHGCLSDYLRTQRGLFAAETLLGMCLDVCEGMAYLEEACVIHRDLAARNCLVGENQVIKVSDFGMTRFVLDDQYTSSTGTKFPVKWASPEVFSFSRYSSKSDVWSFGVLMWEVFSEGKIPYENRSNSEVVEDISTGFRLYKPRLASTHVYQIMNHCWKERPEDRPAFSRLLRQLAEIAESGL
Conditions: at 1 µM.

Assay [13] deals with T3, Tyrosine-protein kinase ITK/TSK (Homo sapiens). Conditions: at 10 µM.
For assay [14], the target named is Tyrosine-protein kinase JAK2 (Homo sapiens) (UniProt O60674). Conditions: at 10 µM.
The target in assay [15] is T4, Inhibitor of nuclear factor kappa-B kinase subunit alpha (Homo sapiens) (UniProt O15111).
T4 sequence (whole entry): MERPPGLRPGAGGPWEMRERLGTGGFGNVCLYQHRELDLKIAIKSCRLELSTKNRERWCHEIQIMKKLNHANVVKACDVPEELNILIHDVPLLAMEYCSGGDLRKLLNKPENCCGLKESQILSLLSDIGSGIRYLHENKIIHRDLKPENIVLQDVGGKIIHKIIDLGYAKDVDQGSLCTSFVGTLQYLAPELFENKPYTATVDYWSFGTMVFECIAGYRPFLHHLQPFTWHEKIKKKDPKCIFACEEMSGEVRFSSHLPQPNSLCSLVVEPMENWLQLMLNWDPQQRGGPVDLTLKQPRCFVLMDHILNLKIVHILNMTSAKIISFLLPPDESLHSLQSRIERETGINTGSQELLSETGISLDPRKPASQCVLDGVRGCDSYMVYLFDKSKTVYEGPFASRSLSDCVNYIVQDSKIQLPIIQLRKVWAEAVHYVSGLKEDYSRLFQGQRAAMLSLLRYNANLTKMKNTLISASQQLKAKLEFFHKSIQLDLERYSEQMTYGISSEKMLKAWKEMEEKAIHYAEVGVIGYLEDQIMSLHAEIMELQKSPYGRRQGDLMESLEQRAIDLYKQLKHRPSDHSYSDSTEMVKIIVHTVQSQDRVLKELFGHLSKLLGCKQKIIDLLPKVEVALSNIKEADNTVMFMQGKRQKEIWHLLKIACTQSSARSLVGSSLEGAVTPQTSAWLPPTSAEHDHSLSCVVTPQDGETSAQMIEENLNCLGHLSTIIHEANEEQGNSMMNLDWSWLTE
Conditions: at 1 µM.

Assay [16] has as its target T4, Inhibitor of nuclear factor kappa-B kinase subunit alpha (Homo sapiens). Conditions: at 10 µM.
Assay [17] has as its target T1, Inhibitor of nuclear factor kappa-B kinase subunit beta (Homo sapiens). Conditions: at 10 µM.
Assay [18] deals with Tyrosine-protein kinase JAK2 (Homo sapiens) (UniProt O60674). The following applies: at 1 µM.
For assay [19], the target named is T5, Tyrosine-protein kinase JAK3 (Homo sapiens) (UniProt P52333).
T5 sequence (whole entry): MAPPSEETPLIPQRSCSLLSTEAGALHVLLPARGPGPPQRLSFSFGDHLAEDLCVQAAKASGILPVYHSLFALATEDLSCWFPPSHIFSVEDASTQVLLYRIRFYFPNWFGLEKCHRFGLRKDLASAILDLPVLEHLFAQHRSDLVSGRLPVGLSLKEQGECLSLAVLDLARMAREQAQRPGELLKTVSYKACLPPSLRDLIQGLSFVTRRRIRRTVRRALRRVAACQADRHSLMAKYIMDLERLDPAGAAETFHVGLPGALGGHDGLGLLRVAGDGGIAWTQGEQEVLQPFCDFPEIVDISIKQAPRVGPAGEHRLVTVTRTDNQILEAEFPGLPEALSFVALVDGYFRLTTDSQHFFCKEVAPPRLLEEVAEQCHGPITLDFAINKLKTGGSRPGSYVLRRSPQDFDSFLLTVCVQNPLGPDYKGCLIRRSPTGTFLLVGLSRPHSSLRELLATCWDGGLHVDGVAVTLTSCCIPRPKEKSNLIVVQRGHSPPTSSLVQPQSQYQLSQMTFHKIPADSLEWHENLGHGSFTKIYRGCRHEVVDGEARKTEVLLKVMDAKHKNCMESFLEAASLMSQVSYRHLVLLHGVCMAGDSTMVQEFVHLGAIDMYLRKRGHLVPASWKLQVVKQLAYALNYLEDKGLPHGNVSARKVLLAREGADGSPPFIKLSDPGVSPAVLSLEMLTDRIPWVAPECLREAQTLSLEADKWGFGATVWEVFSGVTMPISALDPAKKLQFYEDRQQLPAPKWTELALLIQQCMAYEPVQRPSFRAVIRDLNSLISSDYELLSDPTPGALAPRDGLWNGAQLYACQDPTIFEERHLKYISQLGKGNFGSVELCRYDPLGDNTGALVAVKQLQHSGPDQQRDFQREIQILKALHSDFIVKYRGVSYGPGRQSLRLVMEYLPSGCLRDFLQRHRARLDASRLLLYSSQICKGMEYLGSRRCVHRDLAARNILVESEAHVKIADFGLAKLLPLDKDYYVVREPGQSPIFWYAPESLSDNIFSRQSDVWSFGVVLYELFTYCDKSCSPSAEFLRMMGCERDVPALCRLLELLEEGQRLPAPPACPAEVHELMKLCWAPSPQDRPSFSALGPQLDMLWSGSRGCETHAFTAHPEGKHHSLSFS
Conditions: at 1 µM.

Assay [20] has as its target T5, Tyrosine-protein kinase JAK3 (Homo sapiens). Conditions: at 10 µM.

Sequence of Interleukin-1 receptor-associated kinase 1 (Homo sapiens) (P51617 whole entry, looked up): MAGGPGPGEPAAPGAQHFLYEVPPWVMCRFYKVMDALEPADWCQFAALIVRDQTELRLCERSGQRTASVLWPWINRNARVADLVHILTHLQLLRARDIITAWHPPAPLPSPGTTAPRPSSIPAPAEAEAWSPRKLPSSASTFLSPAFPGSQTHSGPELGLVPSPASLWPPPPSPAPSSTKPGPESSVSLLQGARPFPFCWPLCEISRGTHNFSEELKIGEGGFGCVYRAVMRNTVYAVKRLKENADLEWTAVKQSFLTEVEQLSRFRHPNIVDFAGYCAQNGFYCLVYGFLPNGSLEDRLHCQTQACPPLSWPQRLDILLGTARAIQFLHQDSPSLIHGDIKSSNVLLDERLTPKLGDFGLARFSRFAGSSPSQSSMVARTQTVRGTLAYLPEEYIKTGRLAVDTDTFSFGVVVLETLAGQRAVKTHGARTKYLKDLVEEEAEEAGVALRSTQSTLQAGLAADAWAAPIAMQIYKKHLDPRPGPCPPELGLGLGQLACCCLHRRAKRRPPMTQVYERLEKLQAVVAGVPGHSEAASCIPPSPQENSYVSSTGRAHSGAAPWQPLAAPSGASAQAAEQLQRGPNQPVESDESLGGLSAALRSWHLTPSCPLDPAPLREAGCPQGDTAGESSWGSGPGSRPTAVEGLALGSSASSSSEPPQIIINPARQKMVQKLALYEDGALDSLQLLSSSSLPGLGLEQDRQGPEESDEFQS
Sequence of Insulin receptor (Homo sapiens) (P06213 28-758 limits assumed): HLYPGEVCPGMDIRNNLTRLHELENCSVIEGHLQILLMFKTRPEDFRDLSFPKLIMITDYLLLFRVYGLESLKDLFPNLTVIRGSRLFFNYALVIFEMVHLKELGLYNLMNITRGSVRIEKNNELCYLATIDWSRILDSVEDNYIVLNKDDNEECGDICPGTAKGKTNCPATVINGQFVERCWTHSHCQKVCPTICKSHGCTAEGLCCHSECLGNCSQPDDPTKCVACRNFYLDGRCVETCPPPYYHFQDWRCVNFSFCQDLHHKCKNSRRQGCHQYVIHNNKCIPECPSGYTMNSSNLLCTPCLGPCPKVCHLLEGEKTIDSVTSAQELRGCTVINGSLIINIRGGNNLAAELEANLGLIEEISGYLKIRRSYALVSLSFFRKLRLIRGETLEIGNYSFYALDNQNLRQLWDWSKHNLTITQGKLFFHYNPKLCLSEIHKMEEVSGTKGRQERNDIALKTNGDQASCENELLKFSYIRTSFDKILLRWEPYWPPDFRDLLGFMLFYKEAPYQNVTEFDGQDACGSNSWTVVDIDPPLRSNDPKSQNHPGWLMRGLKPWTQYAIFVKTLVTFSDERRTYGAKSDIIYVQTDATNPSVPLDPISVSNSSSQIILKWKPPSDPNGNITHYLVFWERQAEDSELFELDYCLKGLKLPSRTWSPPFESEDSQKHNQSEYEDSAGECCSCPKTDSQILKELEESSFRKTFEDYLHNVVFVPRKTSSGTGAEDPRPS
Sequence of Insulin receptor (Homo sapiens) (P06213 763-1382 limits assumed): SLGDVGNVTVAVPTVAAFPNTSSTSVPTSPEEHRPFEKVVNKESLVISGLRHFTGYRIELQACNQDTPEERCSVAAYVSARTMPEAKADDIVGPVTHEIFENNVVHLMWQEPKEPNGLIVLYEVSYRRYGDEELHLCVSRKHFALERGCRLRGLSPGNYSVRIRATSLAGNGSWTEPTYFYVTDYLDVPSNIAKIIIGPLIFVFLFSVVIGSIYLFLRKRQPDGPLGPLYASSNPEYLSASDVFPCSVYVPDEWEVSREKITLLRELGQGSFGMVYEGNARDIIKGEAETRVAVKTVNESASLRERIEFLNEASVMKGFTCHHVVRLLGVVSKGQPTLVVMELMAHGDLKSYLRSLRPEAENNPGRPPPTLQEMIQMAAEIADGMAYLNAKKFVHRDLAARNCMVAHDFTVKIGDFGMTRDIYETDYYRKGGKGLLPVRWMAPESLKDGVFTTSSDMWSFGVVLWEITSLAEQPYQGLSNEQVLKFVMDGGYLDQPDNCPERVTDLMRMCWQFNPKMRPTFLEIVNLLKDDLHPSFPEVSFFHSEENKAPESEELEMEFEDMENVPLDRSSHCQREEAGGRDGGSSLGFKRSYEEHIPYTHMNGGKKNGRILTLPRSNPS
Sequence of Insulin receptor-related protein (Homo sapiens) (P14616 27-742 limits assumed): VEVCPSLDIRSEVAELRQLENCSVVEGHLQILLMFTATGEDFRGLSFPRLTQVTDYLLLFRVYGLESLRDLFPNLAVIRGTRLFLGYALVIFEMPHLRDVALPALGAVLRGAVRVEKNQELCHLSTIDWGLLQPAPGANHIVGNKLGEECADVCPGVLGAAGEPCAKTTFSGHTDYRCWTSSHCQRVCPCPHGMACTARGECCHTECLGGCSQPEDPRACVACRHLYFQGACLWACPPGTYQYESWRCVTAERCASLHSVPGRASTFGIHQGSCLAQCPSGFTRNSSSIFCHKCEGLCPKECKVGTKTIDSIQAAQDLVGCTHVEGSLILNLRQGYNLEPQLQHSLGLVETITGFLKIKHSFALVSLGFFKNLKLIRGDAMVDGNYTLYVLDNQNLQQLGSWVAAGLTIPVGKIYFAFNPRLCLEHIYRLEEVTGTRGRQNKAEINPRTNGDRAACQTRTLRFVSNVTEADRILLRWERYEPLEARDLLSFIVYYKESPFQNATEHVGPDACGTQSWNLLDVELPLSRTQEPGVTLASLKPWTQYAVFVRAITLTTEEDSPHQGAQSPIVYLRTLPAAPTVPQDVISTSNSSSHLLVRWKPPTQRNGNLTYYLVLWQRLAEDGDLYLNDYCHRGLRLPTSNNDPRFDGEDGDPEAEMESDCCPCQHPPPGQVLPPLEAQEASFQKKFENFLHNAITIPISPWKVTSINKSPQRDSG
Sequence of Insulin receptor-related protein (Homo sapiens) (P14616 747-1297 limits assumed): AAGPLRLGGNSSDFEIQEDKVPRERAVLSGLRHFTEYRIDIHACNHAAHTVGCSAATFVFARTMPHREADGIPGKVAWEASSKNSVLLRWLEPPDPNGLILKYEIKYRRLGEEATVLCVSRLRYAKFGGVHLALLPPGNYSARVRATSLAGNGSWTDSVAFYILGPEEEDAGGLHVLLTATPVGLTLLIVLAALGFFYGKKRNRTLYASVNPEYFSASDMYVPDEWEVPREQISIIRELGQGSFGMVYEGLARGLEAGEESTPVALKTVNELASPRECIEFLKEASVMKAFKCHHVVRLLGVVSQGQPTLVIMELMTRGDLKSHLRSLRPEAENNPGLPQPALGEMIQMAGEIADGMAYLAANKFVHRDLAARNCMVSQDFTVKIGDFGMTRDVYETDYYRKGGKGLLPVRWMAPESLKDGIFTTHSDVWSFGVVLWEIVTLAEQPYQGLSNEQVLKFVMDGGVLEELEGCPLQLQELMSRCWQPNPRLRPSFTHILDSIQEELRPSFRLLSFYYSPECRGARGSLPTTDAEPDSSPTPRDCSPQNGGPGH
Sequence of Tyrosine-protein kinase JAK2 (Homo sapiens) (O60674 whole entry): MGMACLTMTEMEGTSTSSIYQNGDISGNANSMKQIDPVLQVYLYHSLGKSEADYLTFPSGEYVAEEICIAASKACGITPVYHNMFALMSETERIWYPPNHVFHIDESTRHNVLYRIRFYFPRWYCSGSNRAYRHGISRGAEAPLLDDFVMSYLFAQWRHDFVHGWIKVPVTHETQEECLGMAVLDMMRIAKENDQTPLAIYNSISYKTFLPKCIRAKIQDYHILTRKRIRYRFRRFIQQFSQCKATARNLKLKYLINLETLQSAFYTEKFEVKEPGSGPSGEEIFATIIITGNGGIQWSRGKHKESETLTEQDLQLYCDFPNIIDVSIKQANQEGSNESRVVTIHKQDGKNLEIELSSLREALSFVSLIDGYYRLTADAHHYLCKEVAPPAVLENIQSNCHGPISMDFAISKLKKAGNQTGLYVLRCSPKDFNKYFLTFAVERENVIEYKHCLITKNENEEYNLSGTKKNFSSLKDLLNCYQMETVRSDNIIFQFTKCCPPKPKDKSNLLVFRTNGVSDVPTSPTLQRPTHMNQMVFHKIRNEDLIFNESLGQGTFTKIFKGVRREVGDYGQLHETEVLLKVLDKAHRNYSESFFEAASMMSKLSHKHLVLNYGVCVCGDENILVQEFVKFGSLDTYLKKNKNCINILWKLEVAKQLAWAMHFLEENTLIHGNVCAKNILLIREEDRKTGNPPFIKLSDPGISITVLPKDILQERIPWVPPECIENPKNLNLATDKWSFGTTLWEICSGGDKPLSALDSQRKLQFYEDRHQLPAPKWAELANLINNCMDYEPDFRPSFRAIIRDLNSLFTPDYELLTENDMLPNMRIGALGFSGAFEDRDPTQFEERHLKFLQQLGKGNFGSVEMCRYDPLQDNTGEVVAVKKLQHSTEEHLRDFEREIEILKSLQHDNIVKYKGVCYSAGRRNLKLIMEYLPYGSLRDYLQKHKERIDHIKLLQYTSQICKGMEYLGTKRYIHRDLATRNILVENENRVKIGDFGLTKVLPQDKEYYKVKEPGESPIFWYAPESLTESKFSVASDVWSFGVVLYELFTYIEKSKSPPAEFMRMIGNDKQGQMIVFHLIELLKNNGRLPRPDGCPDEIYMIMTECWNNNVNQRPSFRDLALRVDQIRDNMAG

Take `CC(C)[C@H](CO)Nc1nc(Nc2cccc(Cl)c2)c2ncn(C(C)C)c2n1`: the residual activity in assay [1] came out at 116%; in assay [2], 81%; in assay [3] it was 33%; in assay [4] it was 34%; in assay [5] it was 4%; in assay [6] it was 81%. For the same molecule, the residual activity in [7] is 23%; in assay [8] it was 45%; in assay [9] it was 9%; in assay [10] it was 83%; in [11] it was 3%; in assay [12], 68%. Besides, the residual activity in [13] is 11%; in [14], 73%.
Regarding `O=c1[nH]c2ccccc2n1C1CCN(Cc2ccc(-c3nc4cc5[nH]cnc5cc4nc3-c3ccccc3)cc2)CC1`, the residual activity was 118% in assay [15]; 109% in assay [16]; 101% in assay [1]; 102% in assay [17]; 119% in assay [2]; 75% in [3]. Moreover, the residual activity in assay [4] was 103%; in assay [5] it was 98%; in [6], 103%; in assay [7], 88%; in [8] it was 106%; in assay [9], 93%. For the same molecule, the residual activity was 124% in assay [10]; 95% in [11]; 99% in assay [12]; 95% in [13]; 120% in assay [18]; 107% in assay [14]. For the same molecule, the residual activity was found to be 110% in assay [19] and 126% in assay [20].
Regarding `CCc1nc(-c2ccc(OC)cc2)[nH]c1-c1ccncc1`, the residual activity was determined as 100% in assay [15]; 104% in assay [16]; 119% in [1]; 112% in assay [17]; 100% in assay [18]; 105% in assay [14]. The values for the residual activity in assay [19] and in assay [20] were 113% and 103%, respectively.
As to `O=C1Nc2ccc3ncsc3c2/C1=C/c1c[nH]cn1`, the residual activity in assay [15] amounted to 8%; in assay [16], 1%; in assay [1], 68%; in assay [17] it was 25%; in assay [2] it was 85%; in assay [3], 31%. In addition, the residual activity in assay [4] came to 80%; in assay [5], 36%; in assay [6], 28%; in [7], 7%; in assay [8], 41%; in assay [9] it was 15%. Also, the residual activity is 119% in [10]; 36% in assay [11]; 67% in [12]; 21% in [13]; 59% in assay [18]; 18% in [14]. Further, the residual activity in assay [19] is 16%; in assay [20] it was 3%.
